High-throughput results deposited in PubChem BioAssay by National Center for Advancing Translational Sciences (NCATS).
AmpC inh detg: qHTS Inhibitors of AmpC Beta-Lactamase (assay with detergent); AID 485294, 2010; Potency, µM (series often up to 114 µM), most hits filed as inhibitors; 370,000 tested, 0.041% active; AmpC hydrolysis of nitrocefin, absorbance 480 nm, 0.01% Triton; P00811; note: nearly all actives have a fitted effect of over 25% in size
Target sequence (P00811 whole entry, looked up): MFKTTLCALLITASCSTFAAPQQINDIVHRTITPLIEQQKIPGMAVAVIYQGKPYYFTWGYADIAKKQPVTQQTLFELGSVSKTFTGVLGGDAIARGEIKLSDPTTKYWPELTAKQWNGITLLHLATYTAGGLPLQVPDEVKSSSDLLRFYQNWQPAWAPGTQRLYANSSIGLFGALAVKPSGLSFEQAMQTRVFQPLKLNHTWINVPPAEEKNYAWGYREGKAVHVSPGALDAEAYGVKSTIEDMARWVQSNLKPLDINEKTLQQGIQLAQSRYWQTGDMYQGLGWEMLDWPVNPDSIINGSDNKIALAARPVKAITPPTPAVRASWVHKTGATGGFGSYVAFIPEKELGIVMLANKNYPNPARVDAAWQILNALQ
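AmpC (5.3 nM in the dispensed reagent) in 20 mM phosphate pH 7.0 with 0.01% (detergent screen) or 0.0001% Triton X-100 was preincubated with compounds for 15 min at room temperature. Nitrocefin was then added from an 800 uM solution, and hydrolysis was followed at 480 nm.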
Shiga toxin inh: A qHTS for Small Molecule Inhibitors of Shiga Toxin. Vero cells, Shiga toxin protein synthesis inhibition reporter. inhibition, % at 38.7 µM. 290,000 tested, 9.2% active; in the data active = inhibition mostly above about 28%, no sharp cut-off; inactive = mostly below about 43%
Cycloheximide cs: Cycloheximide Counterscreen for Small Molecule Inhibitors of Shiga Toxin; cell reporter, cycloheximide protein synthesis inhibition counterscreen; max response, %; 300,000 tested, 12% active; AID 2314, 2010; in the data active = max response mostly above about 13%, no sharp cut-off; inactive = mostly below about 14%; note: read at 38.3 µM for the half of the compounds with a filed dose
SARS PLP yeast: qHTS of Yeast-based Assay for SARS-CoV PLP | S. cerevisiae expressing SARS-CoV PLpro, growth rescue | Potency, µM (doses to about 32.9 µM), actives largely listed as activators | 330,000 tested, 0.19% active; calls by dose curve; note: nearly all actives have a fitted effect of over 55% in size
AMA1-RON2 inh: qHTS for Inhibitors of AMA1-RON; Towards Development of Antimalarial Drug Lead: Primary Screen. AlphaScreen AMA1-biotinylated RON2 peptide binding. Potency, µM (highest dose often 58.2 µM), hits mostly inhibitors. 360,000 tested, 0.2% active; note: nearly all actives have a fitted effect of over 45% in size
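AMA1 (3D7) with his tag at 25 nM final met compounds first, then biotinylated RON2 peptide at 25 nM; detection used donor plus acceptor beads, 10 µg/mL apiece, read by AlphaScreen after 30 min at room temperature.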
AmpC inh no detg: qHTS Inhibitors of AmpC Beta-Lactamase (assay without detergent); Potency, µM (top dose mostly 57.1 µM), usual class: inhibitors; AID 485341, 2010; AmpC nitrocefin hydrolysis, absorbance 480 nm, 0.0001% Triton; 330,000 tested, 0.52% active; note: nearly all actives have a fitted effect of over 20% in size
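AmpC (5.3 nM in the dispensed reagent) in 20 mM phosphate pH 7.0 with 0.01% (detergent screen) or 0.0001% Triton X-100 was preincubated with compounds for 15 min at room temperature. Nitrocefin was then added from an 800 uM solution, and hydrolysis was followed at 480 nm.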
Large screens that a line does not name were inactive; ! = repeats disagree. The sample as a whole holds a higher share of hits than the screen did. Unless noted, calls come from the whole dose curve; as a rule, active = well fitted curve in the direction sought with a large enough effect; inconclusive = small, poorly fitted or top-dose-only effect, or another doubt; inactive = no such curve, though single readings can be large; an effect the other way counts as inactive or inconclusive.

COC(=O)c1cc(OC)c(OC)cc1NC(=O)c1cccc(OC)c1OC	AmpC inh detg inconclusive
Cc1nc2c(ccc3nc(NC(=O)Cc4ccccc4)sc32)s1	Shiga toxin inh 35.7, Cycloheximide cs 35.9
COc1cccc(CCNC(=O)c2cc(COc3cccc(OC)c3)on2)c1	none (no result: AmpC inh detg, Shiga toxin inh, Cycloheximide cs, SARS PLP yeast, AmpC inh no detg)
CCCC(C(=O)NCc1ccco1)N(C(=O)CNS(=O)(=O)c1ccc(Cl)cc1)C1CCCC1 (centres undefined)	none
Cc1ccc(N(CC(=O)N2CCOCC2)S(=O)(=O)c2ccccc2)cc1	none
Cc1ccc(-c2[nH]ncc2/C=N/n2c(COc3ccccc3)nc3ccccc3c2=O)cc1	Cycloheximide cs 29
Cc1ccc(-n2c(SCC(=O)OC(C)C)nnc2-c2cnccn2)cc1	AmpC inh detg inconclusive
O=[N+]([O-])c1ccccc1/C=N\N1CCN(Cc2ccccc2Cl)CC1	AmpC inh detg inconclusive, Cycloheximide cs 16, AMA1-RON2 inh 20µM
O=C(C1CCCN(Cc2ccccc2Cl)C1)N1CCCCC1 (centres undefined)	none
c1coc(-c2ccnc(-c3ccncc3)n2)c1	none
O=C(NCc1ccccc1)/C(=N\O)c1ccccc1	Shiga toxin inh 54, Cycloheximide cs 21
COc1ccc(C2CC(c3cccs3)=NN2c2ccc(C=O)cc2)cc1 (centres undefined)	Shiga toxin inh 55, Cycloheximide cs 46
COC(=O)c1ccc(/C=N/Nc2nc(-c3ccc(Cl)cc3Cl)cs2)cc1	none (no result: AMA1-RON2 inh)
O=C(CCCCl)NC(=S)Nc1ccc(CN2CCOCC2)cc1	Cycloheximide cs 13
CC(C)[C@@H]1COC(c2cccc(C3=N[C@H](C(C)C)CO3)n2)=N1	none
O=C(c1ccc(-c2ccc(Cl)cc2Cl)o1)N1CCOCC1	Shiga toxin inh 80, Cycloheximide cs 42
C/C(=N/NC(=O)Cc1cccs1)c1ccco1	Shiga toxin inh 27, Cycloheximide cs 22
CCn1c(SCc2nc3ccccc3[nH]2)nnc1-c1cnccn1	AmpC inh detg inconclusive, Shiga toxin inh 55.2, Cycloheximide cs 23.0
CC(C)OC(=O)c1cccc(-c2ccc(C=O)o2)c1	Shiga toxin inh 80.3, Cycloheximide cs 76.7
Cc1cc(N2CCOCC2)n2nc(C)c(-c3ccc(Cl)cc3)c2n1	none
CC(=Nc1ccccc1N)c1c(O)n(C)c(=O)[nH]c1=O	AmpC inh detg inconclusive, Shiga toxin inh 76, Cycloheximide cs 50
O=C(CSc1nnc2ccccn12)N1CCc2ccccc2C1	Shiga toxin inh 136, Cycloheximide cs 29
O=C(Oc1ccc(-c2cnc3ccccc3n2)cc1)c1ccc(Cl)c([N+](=O)[O-])c1	Shiga toxin inh 47.7, Cycloheximide cs 36.8
Cc1ccc(SCC(Cc2ccccc2)N2CCN(CC(C)C)CCC2=O)cc1 (centres undefined)	Shiga toxin inh 50 (no result: AmpC inh detg, SARS PLP yeast, AMA1-RON2 inh, AmpC inh no detg)
Cc1cc(Cl)ccc1NC(=O)CN1CCCC1	AmpC inh detg inconclusive
O=C(Cn1nnc(-c2ccccc2)n1)NNC(=O)c1ccc(Br)cc1	none
COc1ccc(S(=O)(=O)N2CCOCC2)cc1NC(=O)Cc1ccc(F)cc1	none (no result: AmpC inh detg, Shiga toxin inh, Cycloheximide cs, SARS PLP yeast, AmpC inh no detg)
CN(Cc1ccccc1)C(=O)c1ccc(NC(=O)Cc2ccc([N+](=O)[O-])cc2)cc1	none (no result: AmpC inh detg, Shiga toxin inh, Cycloheximide cs)
CCCCCn1c(=O)c(C(=O)Nc2ccccn2)c(O)c2ccccc21	none (no result: Shiga toxin inh)
Cc1ccc(OCc2cc(C(=O)NCC(C)c3ccccc3)no2)cc1C (centres undefined)	none
Cc1ccnc(NS(=O)(=O)c2ccc(NC(=O)c3ccc(S(=O)(=O)N4CC(C)OC(C)C4)cc3)cc2)n1 (centres undefined)	AmpC inh no detg 32µM
Oc1c(Cl)cc(Cl)cc1C(C#Cc1ccccc1)N1CCOCC1 (centres undefined)	AmpC inh no detg 0.316µM
COc1ccc(NC(=O)c2ccc(NCCCN3CCOCC3)c([N+](=O)[O-])c2)cc1	AmpC inh detg inconclusive
CCOC(=O)Cc1csc(NC(=O)/C=C\c2ccccc2)n1	Shiga toxin inh 53, Cycloheximide cs 32
CCn1c2ccccc2c2cc(NC(=O)C(=O)NCC3CCCO3)ccc21 (centres undefined)	none
Cc1ccsc1/C=N/n1cnc2sc(C)c(C)c2c1=O	Cycloheximide cs 16.4
c1ccc(-c2cnnc(SCc3cn4cccnc4n3)n2)cc1	AmpC inh detg inconclusive
Cc1ccc(OCc2cc(C(=O)NCc3cn4ccccc4n3)no2)cc1C	AmpC inh detg inconclusive, Shiga toxin inh 37.3, Cycloheximide cs 20.2
Clc1ccccc1/C=N/N1CCN(Cc2ccccc2)CC1	AmpC inh detg inconclusive (no result: Shiga toxin inh)
Cc1ccc(C(C)C)c(OCc2nnc3n2CCCCC3)c1	none
O=C(c1ccc(-c2cc(Cl)ccc2Cl)o1)N1CCOCC1	AmpC inh detg inconclusive, Cycloheximide cs 16
Cc1ccc(C(=O)N(Nc2nc3ccccc3s2)C(=O)c2ccc(C)cc2)cc1	Cycloheximide cs 10.5
CCCCOc1ccc(CC2CCC(=O)NC2=O)cc1 (centres undefined)	Cycloheximide cs 13
O=C(NC1CCCCC1)C(c1ccccc1F)N(C(=O)c1csnn1)C1CCCC1 (centres undefined)	AmpC inh detg inconclusive
CCNC(=O)COC(=O)c1cc(S(=O)(=O)N2CCCc3ccccc32)ccc1Cl	none
Cc1cccc(NC(=O)c2cc(CN3CCOCC3)on2)c1C	none (no result: Shiga toxin inh, Cycloheximide cs, SARS PLP yeast, AMA1-RON2 inh, AmpC inh no detg)
CC(NC(=O)CCc1nnc(CCCc2ccccc2)o1)c1ccccc1 (centres undefined)	Shiga toxin inh 93.8, Cycloheximide cs 28.7
Cc1nnc(C)c2c(C)n(Cc3ccc4c(c3)OCO4)c(C)c12	AmpC inh detg inconclusive, AMA1-RON2 inh inconclusive
Fc1cccc(Cl)c1CSc1ccc(-c2cccnc2)nn1	Shiga toxin inh 143, Cycloheximide cs 36
COc1ccc(C2=NN(S(=O)(=O)c3ccccc3)C(c3ccccc3)C2)cc1 (centres undefined)	none
COc1ccc(CC(=O)N(C)c2ccccc2)cc1S(=O)(=O)N1CCOCC1	none (no result: AmpC inh detg, Shiga toxin inh, Cycloheximide cs, SARS PLP yeast, AmpC inh no detg)
Cc1ccc2nc(-c3cccc(S(=O)(=O)N4CCCC4)c3)cn2c1	Cycloheximide cs 16.7
Fc1ccccc1/C=N/N1CCN(Cc2ccccc2Cl)CC1	Cycloheximide cs 19, AMA1-RON2 inh inconclusive (no result: Shiga toxin inh)
O=[N+]([O-])c1ccccc1/C=N/N1CCN(c2ccccn2)CC1	Shiga toxin inh 47, Cycloheximide cs 37
O=C(Oc1ccc([N+](=O)[O-])cc1)c1cc(-c2ccccc2)nc2ccccc12	none
COc1cccc(NC(=O)COC(=O)Cc2ccc(Br)cc2)c1	none
CNc1sc(C(=O)c2ccccc2F)c(N)c1-c1nc2ccccc2s1	Shiga toxin inh 64, Cycloheximide cs 19
CCOc1ccc(NC(=O)c2ccc3nccnc3c2)cc1	Cycloheximide cs 52
O=C(NCCc1ccccc1)c1n[nH]c2ccccc12	AmpC inh detg inconclusive, Shiga toxin inh 145, Cycloheximide cs 51
O=C(O)c1c(C(=O)O)c(-c2ccc(Br)cc2)n2c1CSC2	none
Cn1c(-c2ccc(F)cc2)cnc1NCc1cccc(F)c1	none
COC(=O)C1=C(N)OC(C)=C(C(C)=O)C12C(=O)N(C)c1ccccc12 (centres undefined)	AmpC inh detg inconclusive
O=c1[nH]c(=O)n(-c2ccccc2F)c(O)c1/C=C1\C=Nc2ccccc21	Cycloheximide cs 6.6
CCn1cc(C2=NC(c3ccccc3)CO2)c2ccccc21 (centres undefined)	SARS PLP yeast inconclusive
COc1ccc(C(=O)Nc2ccc(C(=O)Nc3nccs3)cc2)cc1[N+](=O)[O-]	AmpC inh detg inconclusive, SARS PLP yeast inconclusive
